Measured values from PubChem BioAssay.
Entries with a potency or affinity are not part of this list. Records with an inconclusive call do not appear. Activity calls are given as the source filed them.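 How the source made its calls, unless noted: active means a dose-response fit showing signal loss, with half-maximal concentration no higher than twice the top tested dose; inconclusive means flat fit between 30% and 70% signal loss, or poor fit; inactive means the rest.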

How the values were obtained:
[1] = inducers of Cryptococcus neoformans cell lysis, dose response, AK release luminescence, cherry-picks (AID 687000;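 active means fitted dose curve reaches 40% lysis signal rise at or below the highest valid concentration tested for that sample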;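 further: luminescent detection of adenylate kinase leaking from lysed yeast; 0% = median neutral control signal and 100% = double that signal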)
[2] = HepG2 cell cytotoxicity, dose response, cytotoxicity control, cherry-picks, set 2 (AID 687002)
[3] = HeLa cell cytotoxicity, dose response, cytotoxicity control, ATP luminescence, cherry-pick samples (AID 687004;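 active means a fitted half-maximal concentration no higher than twice the top valid tested dose, with signal falling as cells die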;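 further: 0% = neutral control median and -100% = staurosporine 10 µM control median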)
[4] = Cryptococcus neoformans growth inhibition, dose response, Alamar Blue, cherry-picks (AID 686998;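 active means falling signal with fitted half-maximal potency no higher than twice the top valid tested dose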)
[5] = cytotoxicity in PAX8-dependent RMG-1 cells, dose response, cell-based, cherry-pick (AID 687029;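 active means signal drop whose fitted half-maximal concentration is at most twice the top valid dose, in every test run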;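 further: cells exposed to compound for 96 hours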)
[6] = cytotoxicity in IOSE-T80 ovarian epithelial cells, dose response, selectivity assay for PAX8 inhibitor project, cell-based, cherry-pick (AID 687032;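 active means fitted half-maximal concentration for viability loss no higher than twice the top valid dose, in every repeat run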;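 further: cells exposed to compound for 96 h before reading; 0% = neutral control wells and -100% = 2 µM mitoxantrone kill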)
[7] = inhibitors of CMV-promoter luciferase reporter, dose response, counter-screen for Pax8 inhibitor project, cell-based, HEK293, luminescence, dry powder (AID 743020;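 active means signal-lowering compounds whose fitted half-maximal concentration is at or below twice the top tested dose in every run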;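 further: HEK293 cells stably expressing the CMV luciferase reporter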)
[8] = non-specific cell cytotoxicity, dose response, cytotoxicity control for PAX8 inhibitor project, plate reader, dry powder samples (AID 743021; call rule not given here)
[9] = IGROV1 ovarian cancer cell cytotoxicity, dose response, PAX8 inhibitor project, plate reader, dry powder samples (AID 743043; call rule not given here;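 further: more negative means fewer viable cells or more cytotoxicity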)
[10] = NIH:OVCAR-3 ovarian cancer cell cytotoxicity, dose response, PAX8 inhibitor project, plate reader, dry powder samples (AID 743044; call rule not given here); conditions: max activity: at 35 µM, active compounds read low unless noted
[11] = IOSE-T80 ovarian epithelial cell cytotoxicity, dose response, cytotoxicity control for PAX8 inhibitor project, plate reader, dry powder samples (AID 743045; call rule not given here;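 further: 0% = neutral control median and -100% = positive control median; more negative values mean more cell killing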)
[12] = cytotoxicity in OVCAR8 ovarian cancer cells, dose response, PAX8 project, cell-based, plate reader, dry powder samples (AID 743197; call rule not given here)

Measured: max activity

C[C@@H]1CN([C@H](C)CO)S(=O)(=O)c2ccc(-c3ccccc3)cc2O[C@H]1CN(C)C(=O)C1CCCCC1
inactive: [1] | [2]

COc1ccc(NC(=S)NCc2ccccc2Cl)c(OC)c1
inactive: [1] | [2] | [3]

C[C@H](CO)N1C[C@H](C)[C@@H](CN(C)C(=O)c2ccncc2)OCCCC[C@H](C)Oc2ccc(NC(=O)Cc3ccccc3)cc2C1=O
inactive: [4] | [2] | [3]

CC=Cc1ccc2n(c1=O)C[C@@H]1[C@@H](CO)[C@H](C(=O)NCc3ccc4c(c3)OCO4)[C@H]2N1C(=O)C1CC1 (mixture of isomers)
inactive: [1] | [2] | [3]

Cc1noc(C)c1S(=O)(=O)Nc1ccc2c(c1)CC(=O)N([C@H](C)CO)C[C@H](C)[C@H](CN(C)S(=O)(=O)c1cccs1)O2
inactive: [4] | [2] | [3]

CC(=O)c1sc(NC(=O)c2cc(-c3ccccc3)nn2-c2ccccc2)nc1C
inactive: [1] | [2]

COc1cccc(S(=O)(=O)N(C)C[C@@H]2OCc3ccccc3-c3ccccc3C(=O)N([C@@H](C)CO)C[C@@H]2C)c1
inactive: [4] | [2] | [3] | [5] | [6] | [7] | [8] | [9] | [10] -40.1% [at 8 µM, active compounds read low] | [11] | [12]

CC(=O)c1sc(NC(=O)C2(F)C(F)(F)C(F)(F)C(F)(F)C(F)(F)C2(F)F)nc1C
inactive: [1] | [2]

CC(=O)NC12CC3CC(C1)CC(C(=O)NCC(=O)Nc1c(C)cc(C)cc1C)(C3)C2
inactive: [1] | [2] | [3]

C[C@H](CO)N1C[C@H](C)[C@@H](CN(C)C(=O)Nc2ccc3c(c2)OCO3)Oc2ccc(NS(=O)(=O)c3cccs3)cc2C1=O
inactive: [1] | [2] | [3]

COc1ccc(NC(=O)CSc2ncnc3c2cnn3CCc2ccccc2)cc1
inactive: [1] | [2] | [3]

CN(C)CCCn1c(=O)n(C2CCCCC2)c(=O)c2c3c(sc21)CCCCC3
inactive: [1] | [2] | [3]

C[C@H]1CN([C@@H](C)CO)C(=O)c2cc(C#CC3(O)CCCC3)cnc2O[C@@H]1CN(C)Cc1cccnc1
inactive: [1] | [2] | [3]

O=C(NC(=S)NCC1COc2ccccc2O1)c1ccccc1 (stereo not given)
inactive: [1] | [2] | [3]

C[C@@H]1CCCCO[C@@H](CN(C)C(=O)NC2CCCCC2)[C@H](C)CN([C@@H](C)CO)C(=O)c2cc(NS(=O)(=O)c3cn(C)cn3)ccc2O1
inactive: [1] | [2] | [3]
